# Measurements reported in PubChem BioAssay (NCATS).
# Inconclusive results are not listed. A call without a number means that no potency is given here. Active and inactive are the calls of the source. The call rests on the fitted dose curve; in most records, active means well fitted curve in the direction sought with a large enough effect; inconclusive means small, poorly fitted or top-dose-only effect, or another doubt; inactive means no such curve, though single readings can be large; an effect the other way counts as inactive or inconclusive.
# Columns and labels:
# [1] = qHTS to identify inhibitors of the type 1 interferon - major histocompatibility complex class I in skeletal muscle: primary screen against the NCATS Mechanism Interrogation Plate v5.0 (MIPE) Libary (AID 1347411); further: nearly all actives have a fitted effect of over 65% in size; further: potency means the concentration at half of the fitted maximal effect
# Procedure, shortened: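 HLA-B HiBit myoblasts, dexamethasone-free medium + 4 ng/ml IFN-b, 24 h compound, 11-pt 1:3 from 46 uM final. Readout: Nano-Glo HiBiT lytic luminescence after 10 min lysis, RT.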
# [2] = qHTS to identify inhibitors of the type 1 interferon - major histocompatibility complex class I in skeletal muscle: primary screen against the NCATS Pharmaceutical Collection (AID 1347407);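 further: luminescence of HiBiT knocked into endogenous HLA-B as interferon-induced MHC class I level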
# Procedure, shortened: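 A qHTS format is used: 8-point, 1:5 compound series with 46 uM top final concentration, applied alongside 4 ng/ml IFN-beta to HLA-B*08:01-HiBiT knock-in myoblasts. Luminescence is measured after 24 h treatment.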
# [3] = qHTS to identify inhibitors of the type 1 interferon - major histocompatibility complex class I in skeletal muscle: primary screen against the NCATS LOPAC collection (AID 1347405);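 further: human myoblasts with HiBiT tag on endogenous HLA-B stimulated by IFN-beta; lytic HiBiT luminescence reporting HLA-B protein level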; further: potency means the concentration at half of the fitted maximal effect
# Procedure, shortened: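 HLA-B HiBiT myoblasts, IFN-b 4 ng/ml, dexamethasone-free medium; compounds 7-pt 1:4.3 titration, top 46 uM final; 24 h at 37 C; Nano-Glo HiBiT lytic reagent, 10 min RT, luminescence.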
# [4] = qHTS for inhibitors of adenylyl cyclases using a fission yeast platform: a pilot screen against the NCATS LOPAC library (AID 1347410)
# Procedure, shortened: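 Inhibition of GNAS-stimulated AC9 activity in S. pombe was inferred from derepression of a PKA-repressed fbp1-GFP reporter, measured as cytometric fluorescence after 18 h at 30C with compounds at up to 57 µM.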
# [5] = UWB1.289-WTBRCA1 Cancer Cell Toxicity qHTS against the NCATS CANVASS Library (AID 1347354); settings: UWB1.289-WTBRCA1 viability, CellTiter-Glo luminescence, 72 h; further: potency means the concentration at half of the fitted maximal effect
# Procedure, shortened: (§1)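 1000 cells/well, 4 h pre-incubation 37 °C/5% CO2; 11-pnt titration; 72 h; CellTiter-Glo 15 min RT, luminescence.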
# [6] = HEK-293 Cancer Cell Toxicity qHTS against the NCATS CANVASS Library (AID 1347355); settings: HEK-293 viability, CellTiter-Glo luminescence, 72 h; further: potency means the concentration at half of the fitted maximal effect; nearly all actives have a fitted effect of over 65% in size
# Procedure, shortened: as §1
# [7] = biological target: Luciferin 4-monooxygenase (Photinus pyralis) (UniProt P08659); test: Firefly luciferase counterscreen qHTS: Assay Interference Panel against the NCATS CANVASS Library (AID 1347363); further: series mostly up to about 57 µM
# Procedure, shortened: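 Purified P. pyralis luciferase (0.04 ug/mL, 4x reagent) added to Tris-acetate buffer with 0.013 mM D-luciferin, 0.013 mM ATP and 13.3 mM Mg-acetate; compounds preincubated 15 min, then luminescence read after 5 min, RT.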
# [8] = KB-8-5-11 Cancer Cell Toxicity qHTS against the NCATS CANVASS Library (AID 1347364); settings: KB-8-5-11 MDR cells viability, CellTiter-Glo, 72 h; further: potency means the concentration at half of the fitted maximal effect; nearly all actives have a fitted effect of over 75% in size
# Procedure, shortened: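 CellTiter-Glo luminescence after 72 h exposure; 500 KB-8-5-11 cells/well, DMEM/10% FBS, 37C, 5% CO2; compounds in 11-pt qHTS. Follow-up confirmation included medium with 1uM tariquidar.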
# [9] = KB-3-1 Cancer Cell Toxicity qHTS against the NCATS CANVASS Library (AID 1347366); settings: KB-3-1 viability, CellTiter-Glo luminescence, 72 h; further: potency means the concentration at half of the fitted maximal effect; nearly all actives have a fitted effect of over 75% in size
# Procedure, shortened: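 Cytotoxicity toward KB-3-1 cells (500/well, DMEM + 10% FBS) was scored by CellTiter-Glo luminescence following 72 hr exposure at 37C, with bortezomib titrated as control.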
# [10] = qHTS for ATAD5 Agonist screened against the NCATS CANVASS Library (AID 1347367);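 further: luciferase reporter driven by ATAD5 which rises upon DNA damage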
# Procedure, shortened: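 Genotoxicity was scored as increased ATAD5-luciferase luminescence in HEK293T after 16hr of exposure, with cell viability measured by fluorescence beforehand in the same well.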
# [11] = qHTS for ATAD5 Antagonist screened against the NCATS CANVASS Library (AID 1347370); settings: HEK293T-ATAD5-luc, 5-FUrd stimulated, luminescence, 16 h; further: potency means the concentration at half of the fitted maximal effect; nearly all actives have a fitted effect of over 65% in size
# Procedure, shortened: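 HEK293T-ATAD5 luc reporter, 2000 cells/well; 5hr attach; cpd + 10 uM 5-FUrd; 16hr 37C, 5% CO2. Readouts: CellTiter-Fluor fluorescence (1hr), then Amplite luciferase luminescence (30min RT).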
# [12] = biological target: Nuclear receptor subfamily 1 group I member 3 (Homo sapiens) (UniProt Q14994); test: qHTS for Constitutive Androstane Receptor (CAR) Agonist screened against the NCATS CANVASS Library (AID 1347373);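 further: every well also contained 1.5 µM PK11195 alongside the test compound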
# Procedure, shortened: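 Luciferase read-out (ONE-Glo, 30 min RT) of CYP2B6-2.2kb promoter activity in double-stable HepG2-hCAR cells after 24hr compound exposure with 1.5uM PK11195 present; viability measured first by CellTiter-Fluor.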
# [13] = 10-beta competent E. coli microbial cell viability qHTS against the NCATS CANVASS Library (AID 1347376); further: series mostly up to about 46 µM
# Procedure, shortened: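 Luminescence from BacTiter-Glo ATP detection served as the viability read-out; bacteria (0.2 OD) had been incubated overnight at 37C with pin-transferred compounds at 11 concentrations.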
# [14] = qHTS for Antimalaria activity screened against the NCATS CANVASS Library (AID 1347380); further: potency means the concentration at half of the fitted maximal effect; nearly all actives have a fitted effect of over 40% in size; settings: P. falciparum Dd2 growth, SYBR Green fluorescence, 72 h
# Procedure, shortened: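 SYBR Green fluorescence (ex 485, em 535 nm) read after saponin/Triton lysis and 18 h further incubation; Dd2 asexual blood-stage parasites, 72 h compound exposure, 11-pt concentration series, 2.5% hematocrit, 0.3% parasitemia.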
# [15] = Inflammasome Signaling qHTS Counterscreen: IL-1-beta AlphaLISA counterscreen against the NCATS CANVASS Library (AID 1347381);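 further: cell-free check with purified IL-1β in medium and no THP-1 cells; series mostly up to about 57 µM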
# Procedure, shortened: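 Here, no cellular stimulation occurs; compounds in an 11-point series meet 4 pg purified IL-1-beta directly. Bead-based AlphaLISA detection follows (1 h acceptor/antibody, then 30 min donor, dark, room temperature), with excitation at 680 nm.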
# [16] = qHTS for Activators of p53 Stress Response Pathway screened against the NCATS CANVASS Library (AID 1347388); settings: p53RE-bla HCT-116, beta-lactamase reporter, 16 h; further: potency means the concentration at half of the fitted maximal effect
# Procedure, shortened: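 p53RE-bla HCT-116 cells (4000/well) were pre-incubated for 5 h, then treated with compound (11 points) for 16 h at 37C. After 2 h with CCF4, the 460/530 nm ratio gave reporter activation; CellTiter-Glo measured viability.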
# [17] = qHTS assay for small molecule disruptors of mitochondrial membrane potential screened against the NCATS CANVASS Library (AID 1347389); settings: HepG2 mitochondrial membrane potential, m-MPI red/green ratio, 1.5 h; further: potency means the concentration at half of the fitted maximal effect; nearly all actives have a fitted effect of over 60% in size
# Procedure, shortened: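 Red/green fluorescence ratio read-out: J-aggregates ex 540/em 590 nm, monomers ex 490/em 535 nm. HepG2, 1 hr compound treatment, then 30 min Mito-MPS dye at 37C. 11-pt qHTS concentration series.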
# [18] = qHTS for activators of Nrf2/ARE signaling pathway screened against the NCATS CANVASS Library (AID 1347391); further: nearly all actives have a fitted effect of over 60% in size
# Procedure, shortened: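 HepG2 ARE-bla; cpd 11-pt qHTS, 16 h 37C/5% CO2; CCF4 substrate 2 h RT; read ex 405 / em 460 + 530 nm. Viability by CellTiter-Glo luminescence, 30 min RT.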
# [19] = Vero-766 cells viability qHTS against the NCATS CANVASS Library: Counterscreen for Zika virus inhibition assay (AID 1347394); settings: Vero 766 viability, CellTiter-Glo luminescence, 72 h; further: potency means the concentration at half of the fitted maximal effect; nearly all actives have a fitted effect of over 60% in size
# Procedure, shortened: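 Counterscreen for toxicity: Vero 766 cells exposed 72 h to an 11-point compound series, viability by CellTiter-Glo.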
# [20] = Redox Reaction Profiling qHTS: Assay Interference Panel against the NCATS CANVASS Library (AID 1347401)
# Procedure, shortened: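 Fluorescence read-out (525 nm excitation, 598 nm emission) at time zero and after 15 min in the dark tracked resorufin formation. Mix: 5 uM resazurin, 200 uM DTT, HEPES pH 7.3 buffer with NaCl.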
# Sequence of Nuclear receptor subfamily 1 group I member 3 (Homo sapiens) (Q14994 whole entry, looked up): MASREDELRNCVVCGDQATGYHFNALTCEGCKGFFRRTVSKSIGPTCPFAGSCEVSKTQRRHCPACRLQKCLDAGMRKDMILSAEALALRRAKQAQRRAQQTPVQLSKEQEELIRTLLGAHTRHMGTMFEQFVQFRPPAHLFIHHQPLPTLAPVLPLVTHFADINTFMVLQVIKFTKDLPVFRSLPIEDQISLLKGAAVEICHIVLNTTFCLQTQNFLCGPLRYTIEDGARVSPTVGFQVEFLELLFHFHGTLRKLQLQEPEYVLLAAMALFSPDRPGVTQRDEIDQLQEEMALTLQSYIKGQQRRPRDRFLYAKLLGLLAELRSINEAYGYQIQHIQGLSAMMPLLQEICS
# Sequence of Luciferin 4-monooxygenase (Photinus pyralis) (P08659 whole entry, looked up): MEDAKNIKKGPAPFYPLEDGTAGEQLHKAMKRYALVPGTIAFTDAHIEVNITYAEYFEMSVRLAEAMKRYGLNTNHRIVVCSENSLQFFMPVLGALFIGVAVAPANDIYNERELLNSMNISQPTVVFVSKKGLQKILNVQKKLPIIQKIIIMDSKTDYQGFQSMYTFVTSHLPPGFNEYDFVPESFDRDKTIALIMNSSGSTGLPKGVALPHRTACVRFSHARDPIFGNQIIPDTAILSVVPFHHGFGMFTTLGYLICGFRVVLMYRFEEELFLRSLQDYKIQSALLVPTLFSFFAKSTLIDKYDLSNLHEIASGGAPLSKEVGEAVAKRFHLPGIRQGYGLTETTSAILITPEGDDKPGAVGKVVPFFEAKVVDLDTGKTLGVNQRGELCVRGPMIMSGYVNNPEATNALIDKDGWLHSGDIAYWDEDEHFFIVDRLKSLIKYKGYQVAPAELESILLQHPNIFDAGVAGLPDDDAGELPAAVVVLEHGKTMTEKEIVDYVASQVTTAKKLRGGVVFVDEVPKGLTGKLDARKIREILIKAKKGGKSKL
smiles,measurement,setting,value
COc1ccc(-c2c(C)nn3c(NCCN4CCOCC4)cc(C)nc23)cc1OC,Potency,[1],inactive
COc1cccc(-c2cc(F)ccc2C2Cc3nc(N)nc(C)c3C(=O)N2)n1 (stereo unspecified),Potency,[1],0.0587 µM (active)
Cc1[nH]c(/C=C2\C(=O)Nc3ccc(F)cc32)c(C)c1C(=O)NCCN1CCCC1,Potency,[1],10.2 µM (active)
Oc1cccc(-c2c3nc(c(-c4cccc(O)c4)c4ccc([nH]4)c(-c4cccc(O)c4)c4nc(c(-c5cccc(O)c5)c5ccc2[nH]5)CC4)C=C3)c1,outcome,[2],inactive
Cn1cc(-c2cnn3c(N)c(Br)c(C4CCCNC4)nc23)cn1 (stereo unspecified),Potency,[1],inactive
O=C1NC(=O)C(c2cnc3ccccn23)=C1c1cn2c3c(cc(F)cc13)CN(C(=O)N1CCCCC1)CC2,Potency,[1],18.6 µM (active)
NC(=O)c1cnc(N[C@@H]2CCCC[C@@H]2N)nc1Nc1cccc(-n2nccn2)c1,Potency,[1],13.1 µM (active)
CN[C@H]1CC[C@@H](c2ccc(Cl)c(Cl)c2)c2ccccc21,Potency,[3],28.2 µM (active)
same,outcome,[4],inactive
O=C(N[C@H]1CCC[C@H](CO)C1)C1CCN(c2nc3cc(Cl)c(-c4ccc(Cl)cc4)cc3o2)CC1,Potency,[1],inactive
CC(C)CC(=O)c1c(O)cc2c(c1O)C(CC(C)C)C1=C(O2)C(C)(C)C(=O)C(C)(C)C1=O (stereo unspecified),Potency,[5],18.8 µM (active)
same,Potency,[6],20.9 µM (active)
same,outcome,[7],inactive
same,Potency,[8],16.6 µM (active)
same,Potency,[9],26.4 µM (active)
same,outcome,[10],inactive
same,Potency,[11],20.9 µM (active)
same,outcome,[12],inactive
same,outcome,[13],inactive
same,Potency,[14],0.594 µM (active)
same,outcome,[15],inactive
same,Potency,[16],20.9 µM (active)
same,Potency,[17],3.31 µM (active)
same,outcome,[18],inactive
same,Potency,[19],6.6 µM (active)
same,outcome,[20],inactive
C=CC(=O)Nc1cccc(Nc2nc(Nc3ccc(NC4CN(CCF)C4)cc3OC)ncc2C(F)(F)F)c1,Potency,[1],16.5 µM (active)
COc1ccccc1C(=O)Nc1cc2c(cc1N1CCCC1)n(C)c(=O)n2C,Potency,[1],inactive
CN1CCN(c2ccc(-c3cccc(CN4CCOCC4)c3)cc2NC(=O)c2c[nH]c(=O)cc2C(F)(F)F)CC1,Potency,[1],inactive
NCCCC(=O)O,Potency,[3],inactive
same,outcome,[4],inactive
CN1CC[C@@H](c2c(O)cc(O)c3c(=O)cc(-c4ccc(C(F)(F)F)cc4Cl)oc23)[C@@H]1CO,Potency,[1],13.1 µM (active)
COc1ccc(-c2cnc3c(-c4cccc5ncccc45)cnn3c2)cc1,Potency,[1],inactive
O=c1[nH]c([C@@H]2CCCN2)nc2c1oc1ccc(Cl)cc12,Potency,[1],inactive
NCCOc1cc(C(=O)Nc2cc(OCCN)c3ccccc3n2)nc(C(=O)Nc2cc(OCCN)c3ccccc3n2)c1,Potency,[1],inactive
CC(C)(CNC(=O)c1cccc(-c2noc(C(F)(F)F)n2)c1)c1coc(-c2ccccc2)n1,Potency,[1],inactive
C[C@@H]1CN(CC(=O)N2CC(C)(C)c3ncc(Cc4ccc(F)cc4)cc32)[C@@H](CN2CCOC[C@H]2C)CN1,Potency,[1],inactive
Fc1ccc2[nH]ccc2c1-c1nc(N2CCOCC2)c2sc(CN3CCN(CC4CC4)CC3)cc2n1,Potency,[1],33 µM (active)
CN1CCN(C2CCN(C(=O)Nc3cc(Oc4ccc(NC(=O)C5(C(=O)Nc6ccc(F)cc6)CC5)c(F)c4)ccn3)CC2)CC1,Potency,[1],20.8 µM (active)
Cc1cccc(CC(=O)N2CCc3c2ccc(-c2cn(C)c4ncnc(N)c24)c3F)n1,Potency,[1],inactive
CCCC(CCC)C(=O)Nc1ccn([C@@H]2O[C@H](CO)[C@@H](O)C2(F)F)c(=O)n1,Potency,[1],inactive
CC(C)NC(=O)COc1cccc(-c2nc(Nc3ccc4[nH]ncc4c3)c3ccccc3n2)c1,Potency,[1],inactive
Cc1cnc(-c2ccccc2C(C)C)nc1NCc1ccc(-n2ccnn2)cc1,Potency,[1],inactive
COc1cc(OC)c2c(=O)[nH]c(-c3cc(C)c(OCCO)c(C)c3)nc2c1,Potency,[1],inactive
CCOC(=O)[C@@]1(CCCCCCOc2ccc(Cl)cc2)CO1,Potency,[1],inactive
COc1ccc(-n2c(SCCCN3C(=O)c4cccc5cccc(c45)C3=O)nnc2-c2ccncc2)cc1,Potency,[1],inactive
